In the supplement of paper PMC3334620:
Whole data set: some 33,000 sequences, median “E-score (-0.5 to 0.5)” near -0.015, cut for the highest 2% near 0.3. What follows is part of a selection rich in the highest values, with near analogues and random picks from the rest.

Target: T1, Abf1 (UniProt P14164)
T1 sequence: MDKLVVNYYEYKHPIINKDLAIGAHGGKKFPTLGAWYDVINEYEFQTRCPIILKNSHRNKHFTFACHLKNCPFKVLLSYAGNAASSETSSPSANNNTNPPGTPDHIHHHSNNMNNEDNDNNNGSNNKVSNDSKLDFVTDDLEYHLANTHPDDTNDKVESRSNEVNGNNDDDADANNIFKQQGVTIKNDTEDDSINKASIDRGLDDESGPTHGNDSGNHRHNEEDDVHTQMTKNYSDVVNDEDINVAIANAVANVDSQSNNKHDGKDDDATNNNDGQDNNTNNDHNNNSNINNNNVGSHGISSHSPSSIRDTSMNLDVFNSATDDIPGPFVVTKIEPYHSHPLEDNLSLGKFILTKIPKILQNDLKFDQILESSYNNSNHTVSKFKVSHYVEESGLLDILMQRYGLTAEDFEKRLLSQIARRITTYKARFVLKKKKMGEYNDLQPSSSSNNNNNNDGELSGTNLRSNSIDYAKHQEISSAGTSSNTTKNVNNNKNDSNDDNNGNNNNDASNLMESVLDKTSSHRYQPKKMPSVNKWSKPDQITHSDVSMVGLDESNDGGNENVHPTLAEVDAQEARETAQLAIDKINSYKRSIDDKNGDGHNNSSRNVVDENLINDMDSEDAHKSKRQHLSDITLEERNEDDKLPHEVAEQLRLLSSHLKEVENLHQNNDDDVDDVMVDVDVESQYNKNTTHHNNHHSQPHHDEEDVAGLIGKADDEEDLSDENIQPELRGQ
Assay: PBM E-score (8-mer binding enrichment) (E-score (-0.5 to 0.5)); higher = stronger / more preferred TF binding
Conditions: protein concentration: 200 nM; construct: GST-full length
Protocol: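 Universal 'all 10-mer' protein binding microarrays (Agilent AMADID 015681) probed with GST-tagged S. cerevisiae TFs (full-length or DBD) made by in vitro transcription/translation (PURExpress), about 100-200 nM. Bound TF was detected with fluorescent anti-GST. Each ungapped 8-mer (which stands for itself and its reverse complement) is scored by the PBM enrichment score (E-score), a modified Wilcoxon-Mann-Whitney statistic from -0.5 to +0.5, computed with the Universal PBM Analysis Suite. Scale: above 0.35 generally sequence-specific binding.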

Sequence | PBM E-score
TCTGATCA | 0.155
ATATATCC | 0.171
AAATGACG | 0.187
AATCGTCA | 0.334
AATGAGAT | 0.148
AGGTACCT | -0.101
ATTTCTTG | 0.167
CATCGTGG | 0.0192
CCCGTACG | 0.348
ACGTCTAG | 0.167
ATGATAGC | 0.24
AGACGAAA | 0.296
ACATCACC | 0.353
TACAGGGA | -0.19
GCCTCCAA | -0.121
ATCGTCTC | 0.25
TACACTAA | 0.114
AGACATCG | 0.111
GTCCCGAA | 0.00205
ATTTTACC | 0.11
GCTTCGTA | 0.313
CAAATCCC | -0.184
GAGTAAAC | -0.0509
AAAAATCC | -0.0226
ATCGTTTC | 0.325

Sequence | PBM E-score
ATGGCTAA | -0.0715
CGCGTTGA | 0.0564
AATTAATA | 0.302
ACAGTGAC | 0.259
CTCGTCAC | 0.336
AGGGGACA | -0.0441
ACGACAAT | 0.329
GATCACTA | 0.389
CAAATGAA | -0.155
GGACAAAA | -0.0523
ATCATCAG | 0.16
ATGATATA | 0.403
GCCCACGA | 0.019
TGACATCA | 0.274
AACGGCAT | 0.226
GCGTACGA | 0.317
CTCCGGCC | -0.212
GGGACAAC | -0.0272
CTGTGCAA | 0.0274
GTCGACGA | 0.26
CCCTACGA | 0.041
GTCACTCA | 0.238
ATTTTCCG | 0.1
CTGACATC | -0.0102
GAGAGTGA | 0.324

Sequence | PBM E-score
ATTTATCC | 0.317
CCACCTGA | -0.0561
GCCGTTTA | 0.102
AAGCCCCC | -0.352
CTGACAAC | -0.0598
TATCGTGA | 0.286
AATTTGCC | -0.136
AACGGAAT | 0.15
GTGAGGTA | -0.0243
GTAAGAAA | 0.176
AAATTGGC | -0.0692
CACCGTAC | 0.385
TAGTGAGA | 0.0964
AATGATCT | 0.324
CGGTCAGC | -0.137
CATCATGA | 0.298
ATATACCG | 0.268
ATTATACA | 0.0365
ACCGAGGT | -0.113
AGAGACCC | -0.221
ATAGTATG | 0.161
TAACGACA | 0.31
ACGTATCG | 0.212
CTCTCGTC | 0.011
ACGGACGG | 0.077

Sequence | PBM E-score
CAGTCGAC | 0.137
ACACTGGG | -0.134
TATACGGA | 0.164
GGCGTATA | -0.0363
GCGTAGAA | 0.0196
AGGGAACT | -0.244
AGGGGTAT | -0.179
AGCGTCAA | -0.00287
ACCGTGCA | 0.315
ACGTGACG | 0.201
ACTTCAGC | -0.124
GATGACAA | 0.369
ATAGTGAG | 0.069
AAAGGGTA | -0.0845
ACCCTACT | -0.231
GTAGATAC | 0.0486
CATGTCAA | 0.105
AGCGTACA | -0.121
ATATCGTC | 0.336
CCTCGAGA | -0.0603
ACGATGAA | 0.2
CAGAGTAG | -0.205
ACCACGAA | 0.0971
TCACACAA | 0.0163
AAATAATT | 0.212

Sequence | PBM E-score
CGTGGTAC | 0.161
AAATACGA | 0.333
CAGTGATC | 0.366
GGGGGCCA | -0.462
GTTCTTAA | 0.124
ACCCCTAC | -0.271
ATCGTTGA | 0.208
CATCATCA | 0.254
GTATACGA | 0.242
GGAAGTGA | 0.329
ATGTTACG | 0.087
CGACGAAC | 0.168
ATGAGCGC | 0.0585
CTGACGAA | 0.239
ATAAGGCA | 0.14
GATCGCCC | 0.0433
ACTGGTAT | 0.0243
ATTCCGAA | 0.0789
AACGAAGA | 0.188
TCATACGA | 0.328
GTTCACTA | 0.115
ACTGGTCT | -0.176
GCCTACGA | 0.239
ACCCACGA | 0.287
CCACGGCG | 0.142

Sequence | PBM E-score
CATATAAG | 0.0553
CTTCAGAA | -0.179
CTATGCAC | 0.178
TCAGTCCA | -0.171
AATGATGA | 0.282
ATAGATCA | 0.267
AATCACGC | 0.127
CTAGGGCA | -0.273
TACGAAAA | 0.297
AATACTTC | -0.0521
ATCGTCGG | 0.218
ACGGCTAC | 0.0914
AACGACAA | 0.308
GAACAGCC | -0.195
ATACGGCG | 0.384
ATCACTCC | 0.345
CGTAGAAG | 0.222
AGTCGTAC | 0.169
ACGTCAAT | 0.116
GTGATGAA | 0.207
CCTCGTAA | 0.131
ACCAAAAC | 0.0329
GTGCACGA | 0.187
GTGACGAA | 0.315
AAGGGATA | 0.0355

Sequence | PBM E-score
GATAGAAC | 0.0502
GTTTATTA | 0.0803
CACACGGA | 0.0992
GACATCAC | 0.352
CGCAGATA | 0.0501
AAAGAGGA | -0.237
CAACAAAC | -0.112
GACACGAA | 0.172
GGATGAAA | 0.128
ATCGCATC | 0.0782
GAATATCA | 0.334
GCTGACAC | 0.0512
TGACTTAA | 0.061
CGGTGAAA | 0.186
GATGGGCC | -0.28
ACTCGTAA | 0.173
GATATCGA | 0.271
ATGATTGC | 0.0463
GTGATCAA | 0.392
AGGCCCTA | -0.113
CAATACTG | -0.239
CGTGCAAA | 0.337
ACGACTAA | 0.0761
AGTATAAG | 0.0186
CCGCACGA | 0.376
